Records with an inconclusive call do not appear. Calls of active or inactive are those of the source. Unless noted, the call rests on the fitted dose curve; in most records, active means well fitted cell-killing curve with a large enough effect in the repeat runs (not every such curve was filed as active); inconclusive means weak or mixed curves, or effect the other way; inactive means no such curve, though single readings can be large or run the other way.
system: not listed separately; experiment: qHTS assay to identify small molecule antagonists of the farnesoid-X-receptor (FXR) signaling pathway - cell viability counter screen (AID 743221); conditions: FXR-bla HEK293T viability, CellTiter-Glo luminescence, 16 h; series mostly up to 62.6 µM; activity change, negative = cytotoxicity: at the top concentration; further: nearly all actives have a fitted effect of over 50% in size
Summary of the method: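 Compound effects on cell number were measured as CellTiter-Glo luminescence in HEK 293T cells expressing FXR-UAS-bla, after 16 h at 37 C with 50 uM CDCA (final).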
On the % scale 0 is the no-effect control and ±100 the full control effect.

SMILES	activity change, negative = cytotoxicity
OCCCCC(O)CO (stereo unspecified)	0.469% (inactive)
CCCCCCCCC(=O)Cl	10.6% [at 81.1 µM] (inactive)
ClCCCl	5.54% (inactive)
CC(C)CCCCOC(=O)c1ccccc1C(=O)OCCCCC(C)C	5.88% (inactive)
C=COCCOCCOCCOC=C	3.51% (inactive)
c1ccc2nccnc2c1	2.52% [at 81.1 µM] (inactive)
O=C(NCCc1c[nH]c2ccccc12)c1cccnc1	12.2% (inactive)
CCCCCCCCC1CCC(=O)O1 (stereo unspecified)	-12.8% (inactive)
CC1COc2ccccc2N1 (stereo unspecified)	9.52% (inactive)
CCCCNC1CC(C)(C)NC(C)(C)C1	14.9% (inactive)
C#CC(C)N(C)C(=O)Nc1ccc(Cl)cc1 (stereo unspecified)	-18.4% (inactive)
CN1C(C)(C)CCCC1(C)C	6.74% (inactive)
O=S(=O)(O)c1cc(O)c2ccc(Nc3ccccc3)cc2c1	-8.58% (inactive)
CC(C)c1ccc2cc(C(C)C)ccc2c1	29.3% (inactive)
CC(C)(C)c1nnc(NS(=O)(=O)c2ccc(N)cc2)s1	8.62% (inactive)
C[C@@H]1O[C@@H](O[C@@H]2[C@@H](O)[C@H](OCCc3ccc(O)c(O)c3)O[C@H](CO[C@@H]3O[C@H](CO)[C@@H](O)[C@H](O)[C@H]3O)[C@H]2OC(=O)/C=C/c2ccc(O)c(O)c2)[C@H](O)[C@H](O)[C@H]1O	-2.41% (inactive)
CC(C)CC(=O)O	-7.2% (inactive)
Cc1cccc(OCC(O)CNC(C)(C)C)c1C (stereo unspecified)	-2.55% (inactive)
CCCC(=O)C(C)=O	25% (inactive)

SMILES	activity change, negative = cytotoxicity
O=S(=O)(O)c1ccc2cc(O)c(S(=O)(=O)O)cc2c1	-1% (inactive)
CCCOC(OCCC)OCCC	-13.9% (inactive)
COc1cc(N)ccc1C	-13.1% (inactive)
COc1cc(NS(=O)(=O)c2ccc(N)cc2)nc(OC)n1	9.76% (inactive)
CC(C)(C)c1cc(CCC(=O)NN)cc(C(C)(C)C)c1O	22.5% (inactive)
CC(N)C(=O)OC(C)(C)Cc1ccc(Cl)cc1 (stereo unspecified)	-10.5% (inactive)
CCCN1C[C@H](CSC)C[C@@H]2c3cccc4[nH]cc(c34)C[C@H]21	-9.84% (inactive)
CC(C(=O)O)c1ccc2c(c1)CC(=O)c1ccccc1S2 (stereo unspecified)	7.55% (inactive)
CC(C)C(=O)OCCc1ccccc1	5.66% (inactive)
COCCOC(=O)C1=C(C)NC(C)=C(C(=O)OC(C)C)C1c1cccc([N+](=O)[O-])c1 (stereo unspecified)	-6.63% (inactive)
COc1cc2c(cc1OC)[C@@H]1CC(=O)[C@@H](CC(C)C)CN1CC2	-1.86% (inactive)
C=CCCCCCCCCCCCC	-0.321% (inactive)
Cc1cc2cc3c(C)cc(=O)oc3c(C)c2o1	12.7% (inactive)
CC1=CCC(C(C)C)=CC1	0.896% (inactive)
Cc1ccc(S(=O)(=O)O)c(C)c1	-11% (inactive)
Nc1ccc([N+](=O)[O-])c(N)c1	3.67% (inactive)
Cc1ccccc1N=O	18.4% [at 81.1 µM] (inactive)
CC[C@H](C)C(=O)O[C@H]1C[C@H](O)C=C2C=C[C@H](C)[C@H](CC[C@@H](O)C[C@@H](O)CC(=O)O)[C@H]21	-19.7% (inactive)

target: Vitamin D3 receptor (Homo sapiens) (UniProt P11473); experiment: qHTS assay to identify small molecule agonists of the vitamin D receptor (VDR) signaling pathway (AID 743222; calls by dose curve); conditions: HEK293T VDR-UAS-bla, beta-lactamase FRET ratio, 16 h; series mostly up to 63.5 µM; activation: at the top concentration
Sequence (P11473 whole entry, looked up): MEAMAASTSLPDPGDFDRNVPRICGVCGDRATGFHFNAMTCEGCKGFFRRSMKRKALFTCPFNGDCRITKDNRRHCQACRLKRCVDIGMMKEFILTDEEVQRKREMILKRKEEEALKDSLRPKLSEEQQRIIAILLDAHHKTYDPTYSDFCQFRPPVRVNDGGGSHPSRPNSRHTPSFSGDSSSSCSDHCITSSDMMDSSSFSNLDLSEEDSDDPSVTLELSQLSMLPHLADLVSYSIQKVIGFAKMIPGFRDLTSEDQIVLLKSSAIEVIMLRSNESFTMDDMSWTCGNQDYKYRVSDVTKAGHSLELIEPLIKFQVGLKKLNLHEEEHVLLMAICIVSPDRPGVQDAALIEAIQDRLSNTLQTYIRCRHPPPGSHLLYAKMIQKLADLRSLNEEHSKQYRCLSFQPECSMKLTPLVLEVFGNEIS
Summary of the method: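 Beta-lactamase reporter readout (LiveBLAzer B/G FRET, 2 h RT) in VDR-bla cells after 16 h compound treatment at 37C, 5% CO2; cells pre-incubated 4 h before pin transfer of DMSO solutions.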

SMILES	activation
OCCCCC(O)CO (stereo unspecified)	2.46% (inactive)
CCCCCCCCC(=O)Cl	-12.4% [at 81.1 µM] (inactive)
ClCCCl	0.296% (inactive)
C=COCCOCCOCCOC=C	2.11% (inactive)
c1ccc2nccnc2c1	1.36% [at 81.1 µM] (inactive)
O=C(NCCc1c[nH]c2ccccc12)c1cccnc1	-8.25% (inactive)
CCCCCCCCC1CCC(=O)O1 (stereo unspecified)	1.56% (inactive)
CC1COc2ccccc2N1 (stereo unspecified)	4.81% (inactive)
CCCCNC1CC(C)(C)NC(C)(C)C1	-0.289% (inactive)
C#CC(C)N(C)C(=O)Nc1ccc(Cl)cc1 (stereo unspecified)	-14.9% (inactive)
CN1C(C)(C)CCCC1(C)C	2.1% (inactive)
O=S(=O)(O)c1cc(O)c2ccc(Nc3ccccc3)cc2c1	0.0081% (inactive)
CC(C)c1ccc2cc(C(C)C)ccc2c1	0.614% (inactive)
O=C(c1ccc(O)cc1)c1ccc(O)c(O)c1O	-22.1% [at 81.1 µM] (inactive)
CC(C)(C)c1nnc(NS(=O)(=O)c2ccc(N)cc2)s1	4.64% (inactive)
C[C@@H]1O[C@@H](O[C@@H]2[C@@H](O)[C@H](OCCc3ccc(O)c(O)c3)O[C@H](CO[C@@H]3O[C@H](CO)[C@@H](O)[C@H](O)[C@H]3O)[C@H]2OC(=O)/C=C/c2ccc(O)c(O)c2)[C@H](O)[C@H](O)[C@H]1O	-7.67% (inactive)
CC(C)CC(=O)O	-6.18% (inactive)

SMILES	activation
Cc1cccc(OCC(O)CNC(C)(C)C)c1C (stereo unspecified)	7.44% (inactive)
CCCC(=O)C(C)=O	1.47% (inactive)
O=S(=O)(O)c1ccc2cc(O)c(S(=O)(=O)O)cc2c1	4.44% (inactive)
CCCOC(OCCC)OCCC	10.6% (inactive)
COc1cc(N)ccc1C	-1.16% (inactive)
COc1cc(NS(=O)(=O)c2ccc(N)cc2)nc(OC)n1	5.89% (inactive)
CC(C)(C)c1cc(CCC(=O)NN)cc(C(C)(C)C)c1O	-6.07% (inactive)
CC(N)C(=O)OC(C)(C)Cc1ccc(Cl)cc1 (stereo unspecified)	8.61% (inactive)
CCCN1C[C@H](CSC)C[C@@H]2c3cccc4[nH]cc(c34)C[C@H]21	-10.2% (inactive)
CC(C)C(=O)OCCc1ccccc1	-0.0244% (inactive)
COc1cc2c(cc1OC)[C@@H]1CC(=O)[C@@H](CC(C)C)CN1CC2	2.61% (inactive)
C=CCCCCCCCCCCCC	5.62% (inactive)
Cc1cc2cc3c(C)cc(=O)oc3c(C)c2o1	-4.7% (inactive)
Cc1ccc(S(=O)(=O)O)c(C)c1	0.578% (inactive)
Nc1ccc([N+](=O)[O-])c(N)c1	4.21% (inactive)
Cc1ccccc1N=O	-1.96% [at 81.1 µM] (inactive)
CC[C@H](C)C(=O)O[C@H]1C[C@H](O)C=C2C=C[C@H](C)[C@H](CC[C@@H](O)C[C@@H](O)CC(=O)O)[C@H]21	-13.5% (inactive)

Source: PubChem BioAssay (Tox21)
